Data: PubChem BioAssay AID504910 (Southern Research Specialized Biocontainment Screening …, 2011)
Entries with a potency or affinity are not part of this list. Calls of active or inactive are those of the source. No rule for the calls is given here.

Test: HepG2 cell cytotoxicity, cytotoxicity control, set 4 (AID 504910)
Conditions: series mostly up to 50 µM

Which outcome does the source give for `Cc1nc(SCC(=O)NCCC(C)C)[nH]c(=O)c1C` here?
Its outcome is “inactive”.

With `CN1CCC(NC(=O)CSc2nc3ccccc3c(=O)[nH]2)CC1` as the molecule, how does the outcome read?
Its outcome is “inactive”.

For `CCC(Sc1nc2ccccc2c(=O)[nH]1)C(=O)Nc1cccc(OC)c1` (stereo unspecified), which outcome is on record?
Its outcome is “inactive”.

For `COC(=O)C(C)Oc1ccc(Cc2ncc(C(F)(F)F)cc2Cl)cc1` (stereo unspecified), which outcome is on record?
The outcome was “inactive”.

With `COC(=O)C(Nc1nc(SCC(=O)NC2CCCCC2)nc2ccccc12)c1ccccc1` (stereo unspecified) as the molecule, how does the outcome read?
The outcome was “inactive”.

For `Cc1cc(C)n2nc(N)c(N=Nc3ccccc3)c2n1`, which outcome is on record?
The outcome was “inactive”.

With `CC[C@@H](CO)NCCN[C@@H](CC)CO` as the molecule, how does the outcome read?
Its outcome is “inactive”.

Which outcome does the source give for `CCC(Sc1nc2c(c(=O)[nH]1)CCC2)C(=O)Nc1cccc(OC)c1` (stereo unspecified) here?
The outcome was “inactive”.

With `O=c1[nH]c(=S)[nH]c2ccccc12` as the molecule, how does the outcome read?
The outcome was “inactive”.

With `CN[C@@H]1[C@H](O[C@H]2[C@H](O[C@H]3[C@H](O)[C@@H](O)[C@H](N=C(N)N)[C@@H](O)[C@@H]3N=C(N)N)O[C@@H](C)[C@]2(O)C=O)O[C@@H](CO)[C@H](O)[C@H]1O` as the molecule, how does the outcome read?
Its outcome is “inactive”.

With `O=C(CSc1nc2c(c(=O)[nH]1)CCCC2)NC1CCCCC1` as the molecule, how does the outcome read?
The outcome was “inactive”.

With `CC(C)NC(=O)CSc1nc2ccccc2c(=O)[nH]1` as the molecule, how does the outcome read?
The outcome was “inactive”.

Which outcome does the source give for `COc1cccc(NC(=O)CSc2nc3c(c(=O)[nH]2)CCC3)c1` here?
Its outcome is “inactive”.

For `Cn1c(SCC(=O)NC2CCCCC2)nc2ccccc2c1=O`, which outcome is on record?
The outcome was “inactive”.

For `Nc1cc(=O)[nH]c(SCC(=O)NC2CCCCC2)n1`, which outcome is on record?
Its outcome is “inactive”.

For `COc1ccc(NC(=O)CSc2nc3ccccc3c(=O)[nH]2)cc1`, which outcome is on record?
Its outcome is “inactive”.

With `Cc1[nH]c(=S)[nH]c(=O)c1C` as the molecule, how does the outcome read?
The outcome was “inactive”.

Which outcome does the source give for `O=C(CSc1nc2ccccc2c(=O)[nH]1)NCc1ccc(Cl)cc1` here?
The outcome was “inactive”.

For `CCOC(=O)CSc1nc(C)c(C)c(=O)[nH]1`, which outcome is on record?
The outcome was “inactive”.

With `Cc1nc(SCC(=O)N(C)c2ccccc2)[nH]c(=O)c1C` as the molecule, how does the outcome read?
The outcome was “inactive”.

Which outcome does the source give for `Cc1cc(=O)[nH]c(=S)[nH]1` here?
The outcome was “inactive”.

For `NC(=O)c1cnccn1`, which outcome is on record?
The outcome was “inactive”.

Which outcome does the source give for `CC(C)CCNC(=O)CSc1nc2c(c(=O)[nH]1)CCC2` here?
Its outcome is “inactive”.

With `CCCc1cc(C(N)=S)ccn1` as the molecule, how does the outcome read?
Its outcome is “inactive”.

With `CC[N+](C)(CC)CCCCOc1ccc2c(c1)C(=O)c1cc(OCCCC[N+](C)(CC)CC)ccc1-2` as the molecule, how does the outcome read?
The outcome was “inactive”.

With `CC1CCN(C(=O)C2CCN(c3nnc(-n4cccc4)s3)CC2)CC1` as the molecule, how does the outcome read?
The outcome was “inactive”.

Which outcome does the source give for `NC[C@H]1O[C@H](O[C@H]2[C@H](O)[C@@H](O[C@H]3O[C@H](CO)[C@@H](O)[C@H](N)[C@H]3O)[C@H](N)C[C@@H]2N)[C@H](O)[C@@H](O)[C@@H]1O` here?
Its outcome is “inactive”.

Which outcome does the source give for `COC(=O)c1ccc(CNc2c(N3CCCC3)c(=O)c2=O)cc1` here?
Its outcome is “inactive”.

Which outcome does the source give for `O=C(CSc1nc2ccccc2c(=O)[nH]1)NC1CCCC1` here?
Its outcome is “inactive”.

With `O=C(CSc1nc2ccccc2c(=O)[nH]1)N1CCOCC1` as the molecule, how does the outcome read?
Its outcome is “inactive”.

Which outcome does the source give for `CN(C)C(=O)CSc1nc2ccccc2c(=O)[nH]1` here?
The outcome was “inactive”.
